Source: PubChem BioAssay (NCI)
About 83,000 compounds went through this panel and 20% of them were active in at least one assay; those are over-represented in the sample as a whole.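 Cell lines were cultured in 96-well plates, exposed to a single compound concentration, and assessed for percent growth 48 hours later.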 Calls of active or inactive are those of the source. How the source made its calls: active means growth percent below 10; inactive means the rest.

tested on: MALME-3M melanoma; experiment: NCI-60 one-dose screen, 48 h (100 = growth as untreated, 0 = no growth, -100 = all killed); conditions: 10 µM unless noted

Row | SMILES | growth
1 | COc1ccc(-c2nc(SCC(C)C)nc(N/N=C\c3cccc([N+](=O)[O-])c3)c2C#N)cc1 | 48.1% (inactive)
2 | CCCCCCNC(=O)Oc1ccc(/C(=C(\C)c2ccc(OC)cc2)c2ccc(OCCN(C)C)cc2)cc1 | 1.42% (active)
3 | CCCCSc1nnc(-c2ccc(-c3ccc(Cl)cc3)nc2C)o1 | 102% (inactive)
4 | CC(C)c1nn(-c2ccccc2)c(N2CCCCC2)c1/C=N/NC(N)=S | 104% (inactive)
5 | C#C[C@]1(O)CC[C@H]2[C@@H]3CC=C4c5sc(Nc6ccc(OC)nc6)nc5CC[C@]4(C)[C@H]3CC[C@@]21C | 55.2% (inactive)
6 | COc1cc(-c2noc(C[C@@H](NC(=O)OCc3ccccc3)C(C)C)n2)cc(OC)c1OC | 94.4% (inactive)
7 | COc1ccc(-c2ccc3c4c(cccc24)C(=O)N(N2C(=O)c4cccc5cccc(c45)C2=O)C3=O)cc1 | 93.1% (inactive)
8 | Cc1nn(-c2ccc(Br)cc2)c2nc(CCl)[nH]c(=O)c12 | 106% (inactive)
9 | CN1CCN(c2ccc(C(=O)Nc3cccc(-c4cn(-c5ccc(S(N)(=O)=O)cc5)nn4)c3)cc2C(F)(F)F)CC1 | 71.4% (inactive)
10 | COc1ccc(Cn2cc3c(c2-c2ccccc2)CCCc2cnoc2-3)cc1[N+](=O)[O-] | 60.5% (inactive)
11 | NS(=O)(=O)Oc1ccc2nc(Nc3ccc(F)c(F)c3)ccc2c1 | 102% (inactive)
12 | O=C1c2c(c3c4cc(Br)ccc4[nH]c3c3ccc4ccccc4c23)C(=O)N1CCN1CCNCC1 | 80.5% (inactive)
13 | CC1CCN(S(=O)(=O)c2ncsc2-c2ccccc2)CC1 | 78.7% (inactive)
14 | O=C1NC(=O)c2c1c1c3ccccc3ccc1c1[nH]c3ccccc3c21 | -15.2% (active)
15 | COc1cc([C@H]2OC[C@H]3[C@@H]2CO[C@@H]3c2ccc(O)c(OC)c2)ccc1O | 106% (inactive)
16 | CCN(CC)CCN1C(=O)c2c(c3c4cc(Br)ccc4[nH]c3c3ccc4ccccc4c23)C1=O | -69.1% (active)
17 | CC(C)=CCC[C@](C)(O)[C@H]1CC[C@]2(C)[C@@H]1CC[C@@H]1[C@@]3(C)CCC(NC(=O)c4ccccc4C(=O)O)C(C)(C)[C@@H]3CC[C@]12C (some centres not stated) | 31.8% (inactive)
18 | Clc1ccc(-c2csc(N/N=C/c3nc4ccccc4n3C3CC3)n2)cc1 | 96.3% (inactive)
19 | Cc1ccc(-c2csc(N/N=C/c3nc4ccccc4n3C3CC3)n2)cc1 | -72.9% (active)
20 | C#C[C@]1(O)CC[C@H]2[C@@H]3CC=C4c5sc(-c6ccccn6)nc5CC[C@]4(C)[C@H]3CC[C@@]21C | 81.9% (inactive)
21 | O=C1c2c(c3c4cccnc4[nH]c3c3ccc4ccccc4c23)C(=O)N1CCN1CCNCC1 | 92.3% (inactive)
22 | O=C1c2c(c3c4cccnc4[nH]c3c3ccc4ccccc4c23)C(=O)N1CCN1CCCCC1 | 77% (inactive)
23 | COc1ccc(-c2nc(SCCC(C)C)nc(N/N=C\c3ccc(O)cc3)c2C#N)cc1 | 79.3% (inactive)
24 | CN(C)C(=O)C1=NC(CO)C(=O)N(c2ccc(Cl)cc2)N1 (configuration not stated) | 101% (inactive)

tested on: MDA-MB-231 breast; experiment: as above; conditions: 10 µM unless noted

Row | SMILES | growth
25 | O=C1Nc2ccc(Br)cc2/C1=N\c1nnc(-c2ccc(Cl)cc2)o1 | 75.2% (inactive)
26 | C#C[C@]1(O)CC[C@H]2[C@@H]3CC=C4c5sc(Nc6cccc(C)n6)nc5CC[C@]4(C)[C@H]3CC[C@@]21C | 31.9% (inactive)
27 | CS(=O)(=O)c1ccc2c(c1)c1c(n2Cc2ccc(Cl)cc2)CCCC1 | 66.1% (inactive)
28 | COc1ccc(-c2nnc(/N=C3/C(=O)Nc4ccc(Br)cc43)o2)cc1 | 108% (inactive)
29 | COc1ccc(S(=O)(=O)n2cc(C=O)c3ccccc32)c(OC)c1 | 95.5% (inactive)
30 | O=C1c2c(c3c4cccnc4[nH]c3c3ccc4ccccc4c23)C(=O)N1CCN1CCOCC1 | 86.8% (inactive)
31 | COc1ccc(NC2=C(Cl)C(=O)C(C)=C(C)C2=O)cc1 | -15.1% (active)
32 | COc1ccc(-c2cc(-c3ccc(Cl)cc3)nc3nc(N)nn23)cc1 | 104% (inactive)
33 | C#C[C@]1(O)CC[C@H]2[C@@H]3CC=C4c5sc(Nc6nc(C)cc(OC)n6)nc5CC[C@]4(C)[C@H]3CC[C@@]21C | 56.1% (inactive)
34 | COc1ccc(/C=C/C(=O)c2nnn(-c3ccc(C(=O)O)cc3)c2C)cc1OC | 96.7% (inactive)
35 | COc1cc(O)c2c(c1)/C=C/C[C@H](O)[C@H](O)C(=O)/C=C\C[C@H](C)OC2=O | -7.72% (active)
36 | COc1ccccc1/C=C/C(=O)c1nnn(-c2ccc(C(=O)O)cc2)c1C | 98.7% (inactive)
37 | O=S(=O)(Nc1ccc(C2CC2)cc1)c1ccc(-c2cnc(C3CC3)o2)cc1 | 72.5% (inactive)
38 | COc1cc(/C=N/Nc2ccnc3cc(Cl)ccc23)cc(OC)c1O | -74.6% (active)
39 | COc1ccc(-c2nc(SCC(C)C)nc(N/N=C\c3cccc([N+](=O)[O-])c3)c2C#N)cc1 | 30.5% (inactive)
40 | CCCCCCNC(=O)Oc1ccc(/C(=C(\C)c2ccc(OC)cc2)c2ccc(OCCN(C)C)cc2)cc1 | 71.8% (inactive)
41 | CCCCSc1nnc(-c2ccc(-c3ccc(Cl)cc3)nc2C)o1 | 104% (inactive)
42 | CC(C)c1nn(-c2ccccc2)c(N2CCCCC2)c1/C=N/NC(N)=S | 107% (inactive)
43 | C#C[C@]1(O)CC[C@H]2[C@@H]3CC=C4c5sc(Nc6ccc(OC)nc6)nc5CC[C@]4(C)[C@H]3CC[C@@]21C | 64.8% (inactive)

Row | SMILES | growth
44 | COc1cc(-c2noc(C[C@@H](NC(=O)OCc3ccccc3)C(C)C)n2)cc(OC)c1OC | 92.1% (inactive)
45 | COc1ccc(-c2ccc3c4c(cccc24)C(=O)N(N2C(=O)c4cccc5cccc(c45)C2=O)C3=O)cc1 | 83.7% (inactive)
46 | Cc1nn(-c2ccc(Br)cc2)c2nc(CCl)[nH]c(=O)c12 | 94.1% (inactive)
47 | CN1CCN(c2ccc(C(=O)Nc3cccc(-c4cn(-c5ccc(S(N)(=O)=O)cc5)nn4)c3)cc2C(F)(F)F)CC1 | 63.6% (inactive)
48 | COc1ccc(Cn2cc3c(c2-c2ccccc2)CCCc2cnoc2-3)cc1[N+](=O)[O-] | 75.2% (inactive)
49 | NS(=O)(=O)Oc1ccc2nc(Nc3ccc(F)c(F)c3)ccc2c1 | 94.3% (inactive)
50 | O=C1c2c(c3c4cc(Br)ccc4[nH]c3c3ccc4ccccc4c23)C(=O)N1CCN1CCNCC1 | 84.1% (inactive)
51 | CC1CCN(S(=O)(=O)c2ncsc2-c2ccccc2)CC1 | 92% (inactive)
52 | O=C1NC(=O)c2c1c1c3ccccc3ccc1c1[nH]c3ccccc3c21 | 34% (inactive)
53 | COc1cc([C@H]2OC[C@H]3[C@@H]2CO[C@@H]3c2ccc(O)c(OC)c2)ccc1O | 65.2% (inactive)
54 | CCN(CC)CCN1C(=O)c2c(c3c4cc(Br)ccc4[nH]c3c3ccc4ccccc4c23)C1=O | -65.3% (active)
55 | CC(C)=CCC[C@](C)(O)[C@H]1CC[C@]2(C)[C@@H]1CC[C@@H]1[C@@]3(C)CCC(NC(=O)c4ccccc4C(=O)O)C(C)(C)[C@@H]3CC[C@]12C (some centres not stated) | 82.6% (inactive)
56 | Clc1ccc(-c2csc(N/N=C/c3nc4ccccc4n3C3CC3)n2)cc1 | 96.7% (inactive)
57 | Cc1ccc(-c2csc(N/N=C/c3nc4ccccc4n3C3CC3)n2)cc1 | 80.4% (inactive)
58 | C#C[C@]1(O)CC[C@H]2[C@@H]3CC=C4c5sc(-c6ccccn6)nc5CC[C@]4(C)[C@H]3CC[C@@]21C | 78.6% (inactive)
59 | O=C1c2c(c3c4cccnc4[nH]c3c3ccc4ccccc4c23)C(=O)N1CCN1CCNCC1 | 89.9% (inactive)
60 | O=C1c2c(c3c4cccnc4[nH]c3c3ccc4ccccc4c23)C(=O)N1CCN1CCCCC1 | 96% (inactive)
61 | COc1ccc(-c2nc(SCCC(C)C)nc(N/N=C\c3ccc(O)cc3)c2C#N)cc1 | 54.2% (inactive)
62 | CN(C)C(=O)C1=NC(CO)C(=O)N(c2ccc(Cl)cc2)N1 (configuration not stated) | 97.9% (inactive)
